Screening data as filed in PubChem BioAssay.
EBNA-1 inh: blocks EBNA-1 binding to DNA | EBNA-1 DNA binding, fluorescence polarization | 0.34% of 300,000 active | inhibition, % at 14.8 µM; in the data active = inhibition above about 28%
dFosB activator: mouse delta FosB homodimer activation; 0.99% of 340,000 active; activation, % at 25 µM; AID 493131; P13346; purified delta FosB, TAMRA-CDK5 oligo fluorescence polarization; percent of positive-control signal above neutral wells;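 active = mean activation above about 17%, with every replicate also reaching it, limit read from the data, passing the limit was not always enough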
Rpn11 block: Rpn11 (human) deubiquitinase inhibition | O00487 | human 26S proteasome, Ub4-pepOG fluorescence polarization; 20S core pre-blocked with epoxomicin | inhibition, % at 20 µM | 0.59% of 360,000 active | AID 588493;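 active = inhibition at 20 µM, scaled to each plate's controls, above about 33%, limit read from the data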
Target sequence (O00487 whole entry, looked up): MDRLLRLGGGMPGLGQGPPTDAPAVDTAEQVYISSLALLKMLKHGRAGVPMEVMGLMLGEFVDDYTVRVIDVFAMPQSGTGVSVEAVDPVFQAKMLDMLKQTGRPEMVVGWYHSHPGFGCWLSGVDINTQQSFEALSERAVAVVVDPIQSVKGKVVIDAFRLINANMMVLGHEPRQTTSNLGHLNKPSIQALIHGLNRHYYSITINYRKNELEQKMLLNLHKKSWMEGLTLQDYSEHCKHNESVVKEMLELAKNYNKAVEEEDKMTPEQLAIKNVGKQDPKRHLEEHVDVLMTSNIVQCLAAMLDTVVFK
TPT1 inhibitor: C. albicans TPT1 enzyme inhibition. recombinant caTPT1, FP RNA substrate dephosphorylation. inhibition, % at 5 µM. 0.81% of 300,000 active. AID 1962;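 active = inhibition above the mean of all tested compounds plus 3 SD, set per screening campaign, cut at about 24% in these data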
ZTA counter: blocks Epstein-Barr virus ZTA, an EBNA-1 counter-screen; P03206; ZTA-DNA binding, fluorescence polarization; inhibition, % at 11 µM; 0.15% of 320,000 active; AID 2234; in the data active = inhibition above about 33%
GRIN3A LBD mod: modulators (binders) of human NR3A ligand-binding domain | 2.5% of 340,000 active | Tm shift relative to glycine control, % at 25 µM | NR3A LBD differential scanning fluorimetry, Tm shift; 0% = protein alone, 100% = glycine-bound protein;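 active = melting temperature shift of at least 10% of the positive control shift, at one fixed dose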
Numbers stand for hits; n = inactive; x = not tested or not shown. An excerpt weighted towards active compounds, which were near 4.5% of everything screened.

SMILES	EBNA-1 inh	dFosB activator	Rpn11 block	TPT1 inhibitor	ZTA counter	GRIN3A LBD mod
O=C(NC(NC(=S)Nc1cccc(Cl)c1)C(Cl)(Cl)Cl)OCc1ccccc1 (stereo unspecified)	n	n	n	n	n	29
Cc1ccc(N2CN(CCc3ccccc3)CNC2=S)cc1	n	n	n	n	n	n
O=C(Nc1ccc2nc(-c3cccs3)[nH]c2c1)c1cccs1	n	n	n	n	n	26
Cc1nnc(N2CCC(C(=O)N3CCCCCC3)CC2)c2nn(-c3ccc(Cl)cc3)c(C)c12	n	n	n	n	n	n
O=C(N/N=C/c1cccc(Oc2ccccc2)c1)c1ccncc1	n	n	n	n	n	n
CC1=C(C(=O)N(C(C)C)C(C)C)CC(CC(=O)NC2CCCCC2)C(=O)N1Cc1ccc(C(C)(C)C)cc1 (stereo unspecified)	x	x	n	x	x	x
CCN1C(=S)SC(=O)C1=C1C=C(C)OC(C)=C1	n	n	x	n	n	n
CC(/C=C1\SC(=S)N(CCC(=O)Nc2ccccc2O)C1=O)=C\c1ccccc1	n	n	x	n	n	20
C=CC#CC[N+]1(CC#Cc2ccccc2)CCOCC1	x	n	139.2	x	x	n
COc1cc(C(=O)N/N=C/c2cccc(Oc3ccccc3)c2)ccc1O	x	n	n	x	x	11
Nc1nc(Nc2ccccc2)nc2ccccc12	n	n	n	n	n	n
COc1cc(NC(=O)CN2CCN(c3ccccc3F)CC2)c(C)cc1[N+](=O)[O-]	n	n	n	n	n	15
C=CCN(CC=C)C(=O)C1CCN(S(=O)(=O)c2ccc(N3CCCC3=O)cc2)CC1	n	n	n	n	n	n
Cc1ccc(Cn2ncc3c(N4CCN(C)CC4)ncnc32)cc1	n	n	n	n	n	n
O=C(NCCS(=O)(=O)N1CCN(c2ccc(F)cc2)CC1)c1ccco1	n	n	n	n	n	22.2
CC(C)N1C(=O)CCC1C(=O)NCc1ccc(F)cc1Cl (stereo unspecified)	n	n	n	n	n	n
CC(C)(C)OC(=O)N1CCC(NC(=O)c2[nH]cnc2C(=O)Nc2ccc(Cl)cc2)CC1	x	n	n	x	n	27.0
O=C(CC(=O)NCc1ccccc1)NCc1ccccc1	n	n	n	n	n	n
Cc1cc(C)cc(NC(=O)C(Sc2ncnc3ccccc23)c2ccccc2)c1 (stereo unspecified)	n	n	n	n	n	n
O=C(N/N=C/c1ccc2c(c1)OCO2)C(=O)Nc1ccccc1Cl	x	n	n	x	x	14
CC(=O)c1c(C)[nH]c(C(=O)OCc2ccc(F)cc2Cl)c1C	n	n	n	n	n	n
Brc1ccc(/C=N/Nc2ccccc2)cc1	n	n	n	n	n	20
CCC(C(=O)N1CCN(Cc2ccc3c(c2)OCO3)CC1)n1c(=O)[nH]c2ccccc2c1=O (stereo unspecified)	n	n	n	n	n	n
C/C(N)=C(/C#N)C(=O)COC(=O)c1cc(-c2ccc(Br)cc2)nc2ccccc12	n	n	n	n	n	17.7
CN(C)c1nc(N/N=C/c2ccccc2O)nc(Nc2ccc(F)cc2)n1	n	60	n	n	n	38
SMILES	EBNA-1 inh	dFosB activator	Rpn11 block	TPT1 inhibitor	ZTA counter	GRIN3A LBD mod
Cc1[nH]c2ccccc2c1/C=N/NC(=O)c1cccc(Br)c1	n	n	n	n	n	16
NS(=O)(=O)c1ccc(NC(=S)Nc2ccc(OCc3ccccc3)cc2)cc1	n	n	n	n	n	12
COc1cc(/C=C2\SC(=N)N(c3ccc(F)cc3)C2=O)ccc1O	n	n	n	n	n	27
Cc1[nH]c2ccccc2c1/C=N/Nc1ccc([N+](=O)[O-])cc1S(=O)(=O)Nc1ccc(Cl)cc1	n	n	x	n	n	n
Cc1[nH]n(-c2c(Cl)cc(Cl)cc2Cl)c(=O)c1C=Nc1ccc(S(=O)(=O)N2CCOCC2)cc1	n	n	n	n	n	11.5
O=C1C=C(c2ccc3c(c2)OCO3)C[C@@H](c2ccc(Cl)cc2)C1	x	n	n	x	n	n
COc1ccc(C(=O)Nc2nc(-c3cccs3)cs2)cc1	n	n	n	n	n	16
COc1ccccc1N1CCN(S(=O)(=O)CCNC(=O)c2ccc(Br)o2)CC1	n	n	n	n	n	n
